What all share (experiment): NCI-60 one-dose screen, 48 h (100 = growth as untreated, 0 = no growth, -100 = all killed)
Holding throughout (settings): 10 µM unless noted

Test [1] concerns BT-549 breast.
In test [2] the test system is MDA-MB-435 melanoma.
The subject of test [3] is SW-620 colon.
Test [4] deals with MCF7 breast.
Test [5] relates to HCT-116 colon.
The subject of test [6] is HCC-2998 colon.
The subject of test [7] is KM12 colon.
Test [8] has as its system T-47D breast.

About 83,000 compounds went through this panel and 20% of them were active in at least one assay; those are over-represented in the sample as a whole.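 96-well plates, one dose, 48 hours. Percent growth reported; active if below 10.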 Unmarked numbers belong to inactive results. The source made the active and inactive calls.

`C/C=C(/C)C(=O)OC1C=C(CO)C(=O)C(OC(=O)C2(C)OC2C)C1C(C)C` (configuration not stated): the growth in test [1] was -7.25% (active); in test [2], -31.8% (active); in test [3], -26.8% (active); in test [4], 8.26% (active); in test [5], -58.9% (active); in test [6] it was -87.6% (active). Also, the growth in test [7] is -56.3% (active).

As to `COc1ccc(C2CC(=O)c3c(O)cc(OC4OC(COC5OC(C)C(O)C(O)C5O)C(O)C(O)C4O)cc3O2)cc1O` (configuration not stated), the growth in test [8] is 121%; in test [2] it was 102%; in test [3], 113%; in test [4] it was 95.1%; in test [5], 43.6%; in test [6] it was 129%. Besides, the growth in test [7] was 124%.

Regarding `O=C1Nc2c(c(=O)n(-c3ccccc3)c3ccccc23)C(c2ccc(Cl)cc2)N1` (configuration not stated), the growth is 91.5% in test [8]; 99.9% in test [2]; 98% in test [3]; 91.1% in test [4]; 56.2% in test [5]; 61% in test [6]. Further, in test [7], the growth is 61.1%.

`O=C(Nc1ccc(-n2cc(-c3ccncc3)c(-c3ccc(Cl)c(O)c3)n2)cc1)c1cc(Cl)cc(Cl)c1`: the growth was 79.1% in test [8]; 42.2% in test [2]; 0.0883% (active) in test [3]; 51.6% in test [4]; 16.1% in test [5]; 33% in test [6]. In test [7], the growth was 19.3%.

With `NCCCOc1cc2ccccc2cc1C(=O)Nc1ccc(Cl)cc1OC(=O)c1cc2ccccc2cc1OCCCN`, the growth is -55.9% (active) in test [8]; -76.9% (active) in test [2]; -94.9% (active) in test [3]; -78.9% (active) in test [4]; -92.6% (active) in test [5]; -96.5% (active) in test [7].

In the case of `OC(c1ccccc1)(c1ccccc1)C(F)(F)F`, the growth in test [8] is 92.1%; in test [2], 103%; in test [4], 104%; in test [5] it was 107%; in test [7], 92.3%.

With `O=C(N/N=C\c1ccc(-c2ccc(Br)cc2)o1)c1cc2oc(-c3cccc(C(F)(F)F)c3)cc2[nH]1`, the growth in test [8] was 101%; in test [3], 118%; in test [4], 89.9%; in test [6], 85.5%; in test [7], 74%.

For the compound `N#Cc1c2cccnc2c2nnc3cc(Cl)c(Cl)cc3n12`, the growth in test [8] is 25.9%; in test [2], 84.4%; in test [3] it was -39% (active); in test [4], 1.41% (active); in test [5], -73.1% (active); in test [6], 13.4%. Besides, the growth in test [7] is 47.5%.

Turning to `CC(=O)N1CCN(CCNC(=O)n2cc(-c3ccncc3)c(-c3cc(O)cc(Cl)c3)n2)CC1`, the growth in test [8] is 100%; in test [3], 76.8%; in test [4], 93.4%; in test [5] it was 43.6%; in test [6], 122%; in test [7], 91.3%.

`CCN(CC)CCCC(C)Nc1c(C)cnc2cc(Cl)c(C)cc12` (configuration not stated): the growth is 69.2% in test [1]; 89.9% in test [2]; 85.9% in test [3]; 85.6% in test [4]; 56.9% in test [5]; 74.5% in test [6]. Also, the growth in test [7] was 81.9%.

In the case of `C/C(=N\Nc1ccc(Cl)cn1)c1ccccn1`, the growth in test [1] was 9.46% (active); in test [2], 26.4%; in test [3] it was 27%; in test [4], 3.89% (active); in test [5], 1.21% (active); in test [6], 27%. Further, the growth in test [7] is 20%.

As to `N#Cc1c2ncccc2c2nnc3cc(Cl)c(Cl)cc3n12`, the growth in test [8] was 60.4%; in test [3] it was 78.7%; in test [4], 38.9%; in test [5], 78.7%; in test [6] it was 75.6%; in test [7], 89%.

Turning to `COc1cc2oc(-c3ccc(NC(=O)c4ccccc4)cc3)cc(=O)c2c(OC)c1OC`, the growth in test [1] was 75.6%; in test [2] it was 95%; in test [3], 93.2%; in test [4] it was 75%; in test [5] it was 91.3%; in test [6], 89.8%. In addition, the growth in test [7] is 90.6%.

For `O=C(NCCCl)Nc1nccnc1OCc1ccc(F)cc1`, the growth was 88.8% in test [1]; 107% in test [2]; 103% in test [3]; 85.1% in test [4]; 104% in test [5]; 113% in test [6]. The growth in test [7] is 107%.

Take `Cc1[nH]n(C(=S)Nc2nc3cc(Cl)c(F)cc3s2)c(=O)c1N=Nc1ccc(F)c(Cl)c1`: the growth in test [8] is 79.6%; in test [2] it was 124%; in test [3] it was 102%; in test [4] it was 80.8%; in test [6], 114%; in test [7] it was 110%.

Take `CCOC(=O)c1sc(NS(=O)(=O)c2ccccc2)nc1C`: the growth was 111% in test [8]; 111% in test [3]; 96.2% in test [4]; 57.9% in test [5]; 27.5% in test [6]; 129% in test [7].

For the compound `CC(=O)Nc1nc(C)c(C(=O)NNS(=O)(=O)c2ccccc2)s1`, the growth is 114% in test [8]; 125% in test [2]; 106% in test [3]; 110% in test [4]; 52.1% in test [5]; 105% in test [6]. The growth in test [7] is 125%.

With `COc1ccc2c(c1)cn1c3ccc(O)cc3[nH]c(=O)c21`, the growth in test [8] is 37.2%; in test [2], 1.04% (active); in test [3], 8.4% (active); in test [4], -4.36% (active); in test [5] it was -85.4% (active); in test [6] it was 11.8%. For the same compound, the growth in test [7] was 9.45% (active).

Take `COc1cc(-c2nn(-c3ccc(NC(=O)c4cc(Cl)cc(Cl)c4)cc3)cc2-c2ccncc2)ccc1Cl`: the growth in test [8] is 79.8%; in test [2], 84.1%; in test [3], 77.2%; in test [4] it was 78%; in test [5], 64.9%; in test [6], 62.2%. The growth in test [7] was 38.7%.

In the case of `COc1ccc2cn3c4ccc(O)cc4[nH]c(=O)c3c2c1`, the growth in test [8] was 33.9%; in test [2], -37.7% (active); in test [3], 11.3%; in test [4] it was -5.85% (active); in test [5], 10.6%; in test [6] it was 19.3%. Besides, the growth in test [7] is 11.9%.

Consider `COC(=O)C1CC(=O)N(C(=O)Nc2ccc(Cl)cc2Cl)C1` (configuration not stated), for which the growth was 95.9% in test [1]; 107% in test [2]; 105% in test [3]; 87.6% in test [4]; 98.1% in test [5]; 107% in test [6]. For the same compound, the growth in test [7] was 104%.

Turning to `O=C1C(=O)c2ccccc2C(O)=C1CCCc1ccc(Oc2ccccc2)cc1`, the growth in test [1] was 60.9%; in test [2] it was 45.4%; in test [3], 39.9%; in test [4], 83.3%; in test [5] it was 22.1%; in test [6] it was 103%. Moreover, the growth in test [7] was 67.3%.

Take `COc1ccc2c(N)ncc(C#Cc3cc(C(=O)Nc4ccc(CN5CCN(C)CC5)c(C(F)(F)F)c4)cnc3C)c2c1`: the growth in test [1] was 46%; in test [2], -56.7% (active); in test [3], -57.7% (active); in test [4], -49.2% (active); in test [5], -75.8% (active); in test [6], 19.3%. Also, the growth in test [7] is -49.1% (active).

Values taken from PubChem BioAssay (NCI).
